The record followed here is PubChem BioAssay (Tox21).

Several values for one entry are separate records, joined by “and”; a condition that tells them apart may be missing. Equal values may be shown once. Records with an inconclusive call do not appear. Activity calls are given as the source filed them. Unless noted, calls follow the shape of the dose curve; as a rule, active = well fitted curve in the direction sought with a large enough effect in the repeat runs; inconclusive = weak or mixed curves; inactive = no such curve, though single readings can be large; an effect the other way counts as inactive or inconclusive.

Assay [1] is described as follows: qHTS assay to identify small molecule agonists of the sonic hedgehog signaling (Shh) pathway (AID 1259368; calls by dose curve;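 also: NIH/3T3-derived 3T3Gli1-Luc cells carrying a stable Gli1-driven firefly luciferase reporter; series mostly up to about 92 µM; nearly all actives have a fitted effect of over 15% in size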). Put shortly:
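3T3Gli1-Luc (NIH/3T3 clone, stable Gli1-Luc); 4 hr pre-incubation, then cpd in DMSO 24 hr, 37 C/5% CO2; luciferase reagent 30 min RT; luminescence.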

Assay [2] in a line: qHTS assay to identify small molecule agonists of the androgen receptor (AR) signaling pathway in the presence of an antagonist - cell viability counter screen (AID 1259379). Also: nearly all actives have a fitted effect of over 25% in size. Also: potency is read from the fitted curve at half-maximal effect. Put shortly:
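Cells: MDA-kb2 (MMTV-luc, AR and GR elements), 3,000/well, 5 hr settle. Added: nilutamide 3.0uM final, then compounds (15 conc.). Incubation: 16 hr, 37C, no CO2. Read-out: CellTiter-Fluor, 1 hr, fluorescence.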
In general terms: Quantitative high-throughput screening tests each substance at several concentrations.

Assay [3] is described as follows: qHTS assay to identify small molecule agonists of the estrogen receptor beta (ER-beta) signaling pathway - cell viability counter screen (AID 1259380). Also: nearly all actives have a fitted effect of over 30% in size. Put shortly:
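HEK293T ER-beta-UAS-bla; 2% CS-FBS; 6 hr pre-plate, 16 hr cpd at 37C/5% CO2; LiveBLAzer read first, then CellTiter-Glo 30 min RT, luminescence.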

A short description of assay [4]: qHTS assay to identify small molecule antagonists of the estrogen receptor beta (ER-beta) signaling pathway - cell viability counter screen (AID 1259382). Also: series mostly up to about 92 µM; nearly all actives have a fitted effect of over 55% in size. Put shortly: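 Cells: ER-beta-UAS-bla HEK293T, 2,000/well, 2% CS-FBS, 6 hr settle. Cpd + E2 (1nM final), 16 hr, 37C/5% CO2. Bla FRET substrate 2 hr RT, then CellTiter-Glo 30 min RT, luminescence.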
Assay [5] has as its target Estrogen receptor (Homo sapiens) (UniProt P03372). The assay can be described thus: qHTS assay to identify small molecule agonists of the estrogen receptor alpha (ER-alpha) signaling pathway in the presence of an antagonist (AID 1259383; calls by dose curve; also: top concentration of the series differs between compounds; nearly all actives have a fitted effect of over 15% in size). Put shortly: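 VM7Luc4E2, endog. ER-alpha + 4×ERE-luc; charcoal-stripped FBS, phenol red-free, 5 d; 24hr plating; +10.0nM ICI-182,780 (final); cpds 15 conc, 22hr, 37C/5% CO2; ONE-Glo luminescence.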

Assay [6] in a line: qHTS assay to identify small molecule agonists or antagonists of the thyroid stimulating hormone receptor (TSHR) signaling pathway - wild type cell line counter screen (AID 1259384; calls by dose curve). The method, boiled down: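 Wild-type Hek293 cells, 800/well, 18 h at 37C, then compound with Ro20-1724 for 30 min RT. cAMP by HTRF (cAMP-d2/anti-cAMP cryptate), 1 h RT, fluorescence read. 15 concentrations, triplicates.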

Assay [7] concerns the target Thyrotropin receptor (Homo sapiens) (UniProt P16473). The assay can be described thus: qHTS assay to identify small molecule antagonists of the thyroid stimulating hormone receptor (TSHR) signaling pathway (AID 1259385; calls by dose curve; also: nearly all actives have a fitted effect of over 20% in size). Put shortly:
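TSHR-HEK293 cells (800/well) plated 18 h, then compounds with Ro20-1724 and TSH at 1.5 ng/mL final, 30 min at room temperature. cAMP quantified by HTRF (cAMP-d2/anti-cAMP-cryptate, 1 h); 15 concentrations in triplicate.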

The nature of assay [8]: qHTS assay to identify small molecule agonists of the estrogen receptor alpha (ER-alpha) signaling pathway in the presence of an antagonist - cell viability counter screen (AID 1259386).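 Also: cells exposed to compounds for 22 h at 37 °C before the viability read; nearly all actives have a fitted effect of over 30% in size.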 Also: potency is read from the fitted curve at half-maximal effect. Put shortly:
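VM7Luc4E2, stripped-serum pre-culture 5 d; 24hr plating; +ICI-182,780 10.0nM final; cpds 15 conc, 22hr, 37C/5% CO2; CellTiter-Fluor added at 21hr, fluorescence 1hr later.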

Assay [9] concerns the target Progesterone receptor (Homo sapiens) (UniProt P06401). The assay can be described thus: qHTS assay to identify small molecule agonists of the progesterone receptor (PR) signaling pathway (AID 1346784; calls by dose curve; also: nearly all actives have a fitted effect of over 30% in size). Put shortly:
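Using charcoal-stripped serum (2%) to limit endogenous steroids, PR-UAS-bla HEK 293T cells received compounds for 16 hr at 37C after 6 hr plating; beta-lactamase FRET fluorescence was recorded following 2 hr substrate loading at room temperature.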

The target is the same in assay [10]. The assay can be described thus: qHTS assay to identify small molecule antagonists of the progesterone receptor (PR) signaling pathway (AID 1346795; active = well fitted inhibition curve with a large enough effect in the signal ratio in the repeat runs, not every such curve was filed as active; the % refers to the signal ratio). Put shortly: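 Inhibition of R5020-induced (1 nM final) beta-lactamase reporter signal in PR-UAS-bla HEK293T cells was scored by FRET fluorescence after overnight (16 hr) compound treatment.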
Assay [11] can be described thus: qHTS assay to identify small molecule antagonists of the progesterone receptor (PR) signaling pathway - cell viability counter screen (AID 1346798). Also: series mostly up to about 92 µM; nearly all actives have a fitted effect of over 50% in size. Put shortly:
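ATP content as viability readout: CellTiter-Glo luminescence, 30 min room temperature, in PR-UAS-bla HEK293T cells after 16 hr compound/R5020 treatment at 37C and 5% CO2.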

The nature of assay [12]: qHTS assay to identify small molecule agonists of the progesterone receptor (PR) signaling pathway - cell viability counter screen (AID 1346799; calls by dose curve; also: nearly all actives have a fitted effect of over 45% in size). The method, boiled down: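 Cytotoxicity in PR-bla HEK293T cells: 16 h compound, 37C; CellTiter-Glo added post-FRET read; luminescence after 30 min RT.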
Assay [13] can be described thus: qHTS assay to identify small molecule antagonists of the TGF-beta/Smad signaling pathway - cell viability counter screen (AID 1346824). Also: nearly all actives have a fitted effect of over 50% in size. Put shortly:
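SBE-bla HEK 293T cells, incubated overnight, then compound plus 0.25 ng/mL TGF-beta1 (stock added) for 5 hr at 37 C. Viability was read in the same wells by CellTiter-Glo luminescence after 30 min at room temperature.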

A short description of assay [14]: qHTS assay to identify small molecule agonists of the TGF-beta/Smad signaling pathway - cell viability counter screen (AID 1346829). Also: top concentration of the series differs between compounds; nearly all actives have a fitted effect of over 45% in size. Put shortly: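 CellTiter-Glo luminescence readout; SBE-bla HEK 293T cells, overnight plating, compound 5 hr at 37 C/5% CO2, then bla substrate 2 hr RT, then CellTiter-Glo 30 min RT.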
Assay [15] is described as follows: qHTS assay to identify small molecule agonists of the TGF-beta/Smad signaling pathway (AID 1346859; active = well fitted activation curve with a large enough effect in the signal ratio in the repeat runs, not every such curve was filed as active; the % refers to the signal ratio; also: series mostly up to about 77 µM). Put shortly:
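Stable Smad binding element-beta-lactamase HEK 293T cells; 5 hr compound exposure at 37 C under 5% CO2; 2 hr room-temperature substrate step; fluorescence excited at 405 nm, collected at 460 nm and 530 nm.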

The target of assay [16] is Estrogen receptor beta (Homo sapiens) (UniProt Q92731). The assay can be described thus: qHTS assay to identify small molecule agonists of the estrogen receptor beta (ER-beta) signaling pathway (AID 1259377; active = well fitted activation curve with a large enough effect in the signal ratio in the repeat runs, not every such curve was filed as active; the % refers to the signal ratio). The method, boiled down:
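In HEK293T cells bearing a UAS-beta-lactamase reporter under ER-beta control, DMSO-delivered compounds were incubated for 16 hr at 37C. Activity was detected as fluorescence 2 hours after LiveBLAzer B/G FRET substrate addition.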

For assay [17] the target is unchanged. The assay can be described thus: qHTS assay to identify small molecule antagonists of the estrogen receptor beta (ER-beta) signaling pathway (AID 1259378; active = well fitted inhibition curve with a large enough effect in the signal ratio in the repeat runs, not every such curve was filed as active; the % refers to the signal ratio). The method, boiled down: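 ER-beta-UAS-bla HEK293T cells in 2% charcoal-stripped FBS medium treated with compound plus 1nM final 17-beta-estradiol for 16 hr at 37C. Beta-lactamase reporter read by FRET substrate fluorescence after 2 hours at room temperature.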

Assay [18] concerns the target Thyrotropin-releasing hormone receptor (Homo sapiens) (UniProt P34981). The assay can be described thus: qHTS assay to identify small molecule antagonists of the thyrotropin-releasing hormone receptor (TRHR) signaling pathway (AID 1346877; active = well fitted inhibition curve with a large enough effect in the repeat runs, not every such curve was filed as active; also: series mostly up to about 51 µM). Put shortly: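 Intracellular calcium fluorescence, read kinetically every second over 3 min, reports TRH-evoked signalling in HEK293 cells carrying TRHR. Test compounds were added 5 min ahead of a 1 nM TRH challenge.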

Sequence of Estrogen receptor (Homo sapiens) (P03372 whole entry, looked up): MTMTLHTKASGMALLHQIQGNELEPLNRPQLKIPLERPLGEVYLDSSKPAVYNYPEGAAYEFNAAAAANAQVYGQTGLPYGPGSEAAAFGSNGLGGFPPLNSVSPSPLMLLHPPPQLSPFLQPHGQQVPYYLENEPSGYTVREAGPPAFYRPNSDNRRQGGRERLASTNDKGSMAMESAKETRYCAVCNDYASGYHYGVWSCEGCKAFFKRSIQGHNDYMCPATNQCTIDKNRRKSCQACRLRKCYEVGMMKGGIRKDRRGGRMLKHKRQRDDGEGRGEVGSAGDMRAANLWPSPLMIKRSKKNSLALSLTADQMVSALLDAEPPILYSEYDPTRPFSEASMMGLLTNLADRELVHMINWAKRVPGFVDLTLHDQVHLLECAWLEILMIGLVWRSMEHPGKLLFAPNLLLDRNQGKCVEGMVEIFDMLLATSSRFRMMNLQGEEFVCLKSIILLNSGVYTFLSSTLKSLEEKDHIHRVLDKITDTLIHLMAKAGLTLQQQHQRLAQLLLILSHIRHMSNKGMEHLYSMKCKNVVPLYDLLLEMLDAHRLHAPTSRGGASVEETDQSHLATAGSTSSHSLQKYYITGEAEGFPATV
Sequence of Thyrotropin receptor (Homo sapiens) (P16473 whole entry, looked up): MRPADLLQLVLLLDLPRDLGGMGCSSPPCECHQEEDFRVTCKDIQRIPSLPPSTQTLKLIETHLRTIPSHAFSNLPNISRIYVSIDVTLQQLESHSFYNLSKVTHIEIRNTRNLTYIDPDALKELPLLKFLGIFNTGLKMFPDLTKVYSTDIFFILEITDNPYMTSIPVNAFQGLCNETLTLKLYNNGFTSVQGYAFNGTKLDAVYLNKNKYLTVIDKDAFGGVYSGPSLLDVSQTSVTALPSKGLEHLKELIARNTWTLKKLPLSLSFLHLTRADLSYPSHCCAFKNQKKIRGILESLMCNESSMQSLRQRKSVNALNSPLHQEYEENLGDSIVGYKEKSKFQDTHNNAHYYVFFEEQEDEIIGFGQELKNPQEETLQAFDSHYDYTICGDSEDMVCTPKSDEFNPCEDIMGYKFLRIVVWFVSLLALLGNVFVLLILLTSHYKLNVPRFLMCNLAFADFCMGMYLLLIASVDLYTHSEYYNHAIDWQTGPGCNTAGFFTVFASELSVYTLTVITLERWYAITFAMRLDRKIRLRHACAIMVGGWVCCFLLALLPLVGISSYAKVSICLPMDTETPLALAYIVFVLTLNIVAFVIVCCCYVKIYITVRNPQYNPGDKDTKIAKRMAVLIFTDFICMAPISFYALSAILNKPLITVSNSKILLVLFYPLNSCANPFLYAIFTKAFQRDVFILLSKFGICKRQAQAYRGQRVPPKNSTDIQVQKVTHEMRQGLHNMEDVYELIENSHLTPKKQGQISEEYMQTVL
Sequence of Thyrotropin-releasing hormone receptor (Homo sapiens) (P34981 whole entry, looked up): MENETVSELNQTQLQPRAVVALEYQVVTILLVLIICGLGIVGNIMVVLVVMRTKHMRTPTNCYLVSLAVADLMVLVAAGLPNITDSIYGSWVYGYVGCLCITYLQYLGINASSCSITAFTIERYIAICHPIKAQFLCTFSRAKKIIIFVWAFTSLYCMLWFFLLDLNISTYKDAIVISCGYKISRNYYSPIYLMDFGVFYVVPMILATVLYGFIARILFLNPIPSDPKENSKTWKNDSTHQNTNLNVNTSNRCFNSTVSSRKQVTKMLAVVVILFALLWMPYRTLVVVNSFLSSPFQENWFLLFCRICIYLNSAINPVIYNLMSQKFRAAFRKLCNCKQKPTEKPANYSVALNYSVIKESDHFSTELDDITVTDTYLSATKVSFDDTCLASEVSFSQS
Sequence of Estrogen receptor beta (Homo sapiens) (Q92731 whole entry, looked up): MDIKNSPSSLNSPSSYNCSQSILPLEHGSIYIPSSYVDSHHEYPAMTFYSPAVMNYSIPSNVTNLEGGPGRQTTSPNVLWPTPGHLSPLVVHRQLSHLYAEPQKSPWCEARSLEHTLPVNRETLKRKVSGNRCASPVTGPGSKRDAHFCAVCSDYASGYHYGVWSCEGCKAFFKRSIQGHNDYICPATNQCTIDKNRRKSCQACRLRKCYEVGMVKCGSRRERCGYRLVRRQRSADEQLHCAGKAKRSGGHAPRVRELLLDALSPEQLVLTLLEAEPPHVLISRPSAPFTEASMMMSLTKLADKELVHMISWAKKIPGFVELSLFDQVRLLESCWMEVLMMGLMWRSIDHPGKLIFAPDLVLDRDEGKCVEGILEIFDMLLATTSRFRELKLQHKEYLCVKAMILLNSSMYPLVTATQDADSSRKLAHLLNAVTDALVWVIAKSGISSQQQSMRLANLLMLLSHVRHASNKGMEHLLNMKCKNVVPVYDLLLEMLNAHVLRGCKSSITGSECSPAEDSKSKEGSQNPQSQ
Sequence of Progesterone receptor (Homo sapiens) (P06401 whole entry, looked up): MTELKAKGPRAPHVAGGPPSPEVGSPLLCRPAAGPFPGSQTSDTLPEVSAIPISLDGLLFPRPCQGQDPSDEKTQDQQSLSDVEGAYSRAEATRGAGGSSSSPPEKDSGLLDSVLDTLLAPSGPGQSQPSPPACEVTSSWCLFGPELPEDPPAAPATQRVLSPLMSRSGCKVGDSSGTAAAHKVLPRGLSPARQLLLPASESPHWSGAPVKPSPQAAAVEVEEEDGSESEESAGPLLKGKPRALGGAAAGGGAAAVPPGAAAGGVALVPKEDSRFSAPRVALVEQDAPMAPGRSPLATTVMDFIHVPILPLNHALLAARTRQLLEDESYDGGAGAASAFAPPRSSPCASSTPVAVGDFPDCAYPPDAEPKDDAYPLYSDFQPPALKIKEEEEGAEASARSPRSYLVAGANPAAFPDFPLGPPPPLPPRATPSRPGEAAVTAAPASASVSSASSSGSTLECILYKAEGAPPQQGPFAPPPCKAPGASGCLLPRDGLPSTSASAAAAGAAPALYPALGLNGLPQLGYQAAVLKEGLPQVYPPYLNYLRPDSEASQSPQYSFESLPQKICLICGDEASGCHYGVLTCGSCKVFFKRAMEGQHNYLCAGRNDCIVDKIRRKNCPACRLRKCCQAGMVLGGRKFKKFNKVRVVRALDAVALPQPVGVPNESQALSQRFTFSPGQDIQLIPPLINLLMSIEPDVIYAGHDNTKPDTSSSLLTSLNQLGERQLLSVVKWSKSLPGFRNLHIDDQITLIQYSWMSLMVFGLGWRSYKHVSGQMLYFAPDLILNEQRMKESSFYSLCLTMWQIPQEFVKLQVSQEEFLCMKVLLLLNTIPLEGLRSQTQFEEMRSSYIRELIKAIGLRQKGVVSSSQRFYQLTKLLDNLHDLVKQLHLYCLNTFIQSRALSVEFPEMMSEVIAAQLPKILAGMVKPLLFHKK

In the case of `COc1ccc(OC)cc1`, the result in assay [1], in assay [4], in assay [6], in assay [7], in [11] and in assay [12] was inactive. The compound was classed as inactive in assay [13], in assay [14] and in [15]. Besides, the Potency entry in [2], in assay [3], in assay [5], in assay [8], in [9] and in assay [10] was “inactive” in each case.
Turning to `CCNC(=S)NCC`, the outcome in [1], in assay [4], in [7], in [11], in [12] and in [13] was inactive. For the same compound, the result in assay [14] and in [15] was inactive. Also, the Potency entry in assay [16], in assay [17], in assay [3], in [5], in assay [8] and in assay [9] was “inactive” throughout. In addition, the Potency result in assay [10] was “inactive”.
Turning to `O=C1CCCC1`, the call in [1], in assay [4], in assay [11], in assay [12], in [13] and in [14] was inactive. For the same compound, the outcome in assay [15] and in assay [18] was inactive. The Potency result in assay [16], in assay [17], in [3], in [5], in assay [8] and in [9] was “inactive” throughout. The Potency result in assay [10] is “inactive”.
Turning to `CCOCCOCCOCCO`, the compound was classed as inactive in assay [1], in assay [4], in assay [7], in assay [11], in assay [12] and in assay [13]. For the same compound, the compound was classed as inactive in assay [14], in assay [15] and in [18]. The Potency entry in [16], in assay [17], in [2], in [3], in [8] and in assay [9] was “inactive” each time. Also, the Potency result in [10] was “inactive”.
Consider `C=CC(=O)OCCC(=O)O`, for which the outcome in assay [1], in [4], in assay [7], in [11], in [12] and in assay [13] was inactive. For the same compound, the compound was classed as inactive in [14], in [15] and in assay [18]. In addition, the Potency entry in assay [3], in assay [5], in [8], in assay [9] and in [10] was “inactive” throughout.
With `O=S(=O)(O)c1ccc(N=Nc2c(O)ccc3cc(S(=O)(=O)O)ccc23)cc1`, the result in assay [1], in assay [4], in [11], in [12], in assay [13] and in [14] was inactive. The result in assay [15] and in assay [18] was inactive. Besides, the Potency in assay [2] is 54.7 µM (active) and 30.6 µM (active); in assay [8] it was 48.8 µM (active) and 27.3 µM (active). Moreover, the Potency entry in [3], in assay [5], in [9] and in assay [10] was “inactive” throughout.
With `CCO[Si](CCC#N)(OCC)OCC`, the compound was called inactive in [1], in assay [4], in assay [11], in assay [12], in assay [13] and in assay [14]. In addition, the compound was called inactive in assay [15] and in assay [18]. Further, the Potency result in [16], in assay [17], in assay [2], in [3], in assay [5] and in assay [8] was “inactive” each time. Further, the Potency result in [9] and in assay [10] was “inactive” in each case.
Consider `CN1C(=O)CC[C@H]1c1cccnc1`, for which the call in assay [1], in [4], in [6], in assay [7], in assay [11] and in [12] was inactive. Further, the result in [13], in assay [14] and in [15] was inactive. The Potency entry in assay [16], in [17], in assay [2], in assay [3], in assay [8] and in [9] was “inactive” each time. Also, the Potency result in [10] was “inactive”.
Consider `CC1(C)NC(=O)NC1=O`, for which the call in [1], in [4], in [7], in [11], in assay [12] and in [13] was inactive. The compound was called inactive in [14], in assay [15] and in assay [18]. In addition, the Potency result in [2], in assay [3], in assay [5] and in assay [8] was “inactive” throughout.
Regarding `CCCCCCCCCCCC(=O)OC`, the outcome in assay [1], in assay [4], in assay [7], in [11], in assay [12] and in [13] was inactive. Moreover, the result in [14], in [15] and in assay [18] was inactive. In addition, the Potency entry in assay [16], in assay [17], in assay [2], in assay [3], in assay [5] and in assay [8] was “inactive” in each case. Moreover, the Potency result in assay [9] and in assay [10] was “inactive” in each case.
For the compound `COc1ccc(CCC(C)=O)cc1`, the result in [1], in assay [4], in assay [7], in [11], in assay [12] and in [13] was inactive. Besides, the compound was classed as inactive in assay [14], in assay [15] and in [18]. In addition, the Potency result in assay [16], in [17], in [3], in assay [8], in [9] and in assay [10] was “inactive” throughout.
